Reference: PubChem BioAssay (EPA / NIEHS)
Values joined by “and” are separate entries in the source; they are usually repeats but may differ in a detail not shown here. Equal entries are not always repeated. More than one record can exist for a structure, and the calls need not agree. Active and inactive are the calls of the source. Rule for the calls: active = hit-call score of the fitted dose curve at least 0.9, where 1 is the maximum; inactive = score below 0.9.

assay: CCTE_Shafer_MEA_dev_per_network_spike_spike_percent: CCTE's Neural Network Formation Assay for Percent of Spikes in a Network Spike, Shafer Lab (AID 2284054)
Description: CCTE_Shafer_MEA_dev assay is conducted using Axion Biosystems 48 well microelectrode array (MEA) plates and Maestro recording system. Each well of the MEA plate contains a grid of 16 microelectrodes embedded in the culture surface. Electrically active cells, such as neurons, can be cultured over the electrodes, and electrical activity in these cells can be recorded extracellularly. The spontaneous firing of neurons is captured from each electrode on a microsecond timescale providing both temporally and spatially precise data. […] The CCTE_Shafer_MEA_dev assay uses primary cultures of rat cortical neurons. Recordings are made on days post-plating 5, 7, 9 and 12. As these cultures mature over time, neural networks develop functional activity and form cohesive networks in which electrical activity can be highly coordinated. CCTE_Shafer_MEA_dev_per_network_spike_spike_percent is 1 of 19 assay components of the CCTE_Shafer_MEA_dev assay. It measures the percent of spikes (action potential firings) in a network spike (temporally-clustered group of spikes across multiple electrodes) as the number of spikes that occur within a 0.05 s time window at the peak of a network spike divided by the total number of spikes during a recording in a microelectrode array (MEA) using Axion Biosystems Maestro 768 channel amplifier with the AxIS adaptive spike detector. To collapse across multiple recordings made on days post-plating 5, 7, 9 and 12, the trapezoidal area-under-the-curve of the component is calculated.Data from the assay component CCTE_Shafer_MEA_dev_per_network_spike_spike_percent was analyzed into 1 assay endpoint. This assay endpoint, CCTE_Shafer_MEA_dev_per_network_spike_spike_percent, was analyzed in the negative analysis fitting direction relative to DMSO as the negative control and baseline of activity. Using a type of functional reporter, gain or loss-of-signal activity can be used to understand electrical activity.
On the day prior to culture, each well was coated thoroughly with 150 uL of 0.05% polyethyleneimine (PEI, Sigma Cat P3143) in 50 mM HEPES (Sigma Cat H7523) at a pH of 8. The plate was incubated at 37C for one hour. PEI was rinsed out with 500 uL of sterile water three times. Plates were stored at 4C until the day of culture. This culture was plated at a seeding density of 1.5 x 10^5 cells/well on a 48-well MEA plate, prepared as described above. Cells were administered via a 25 uL media/laminin ([…]; Sigma Cat L2020-1MG) drop directly onto the microelectrode array, as adding the cells with the laminin results in better attachment than pre-coating with laminin. After 2 hours, an additional 475 uL of cortical media was added and the cells returned to the incubator. Exposure starts at day 0 of plating and is continued over twelve days of network development until the experiment is terminated. Cells are fed with fresh medium on DIV 5 and 9, following the recordings on those days. The entire volume of media in the well is exchanged and any vehicle or compound treatment is renewed. Complete details are found in OP-NHEERL/ISTD/SBB/TJS/2015-03-r0 (available on request, email shafer.tim@epa.gov). Measurement of the electrical activity is non-invasive, and recordings can be made from the same plate over multiple different days of the culture. In cortical neurons, this allows for the measurement of extracellular action potentials over the period during which networks form in the MEA plate.

Q: For `O=C(O)COc1ccc(Cl)cc1Cl`, which outcome is on record?
A: Its outcome is “inactive”.

Q: For `ClC1C(Cl)C(Cl)C(Cl)C(Cl)C1Cl` (configuration not stated), which outcome is on record?
A: Its outcome is “inactive”.

Q: With `COP(=O)(OC)OC=C(Cl)Cl` as the compound, how does the AC50 read?
A: The AC50 was 1.99 µM (active).

Q: With `Oc1cc(Cl)ccc1Oc1ccc(Cl)cc1Cl` as the compound, how does the AC50 read?
A: The AC50 was 9.46 µM (active).

Q: For `CC1(C)C(C=C(Cl)Cl)C1C(=O)OC(C#N)c1ccc(F)c(Oc2ccccc2)c1` (configuration not stated), which AC50 is on record?
A: Its AC50 is 1.72 µM (active) and 13.6 µM (active) and 4.24 µM (active).

Q: Which outcome does the source give for `O=[N+]([O-])/N=C1\NCCN1Cc1ccc(Cl)nc1` here?
A: Its outcome is “inactive”.

Q: With `O=S(=O)(O)C(F)(F)C(F)(F)C(F)(F)C(F)(F)C(F)(F)C(F)(F)C(F)(F)C(F)(F)F` as the compound, how does the outcome read?
A: The outcome was “inactive”.

Q: Which AC50 does the source give for `CC(C)N(C(=O)COc1nnc(C(F)(F)F)s1)c1ccc(F)cc1` here?
A: Its AC50 is 15 µM (active).

Q: And the outcome?
A: Its outcome is “inactive”.

Q: Which results are given for `CC[C@H](C)[C@H]1O[C@]2(C=C[C@@H]1C)C[C@@H]1C[C@@H](C/C=C(\C)[C@@H](O[C@H]3C[C@H](OC)[C@@H](O[C@H]4C[C@H](OC)[C@@H](O)[C@H](C)O4)[C@H](C)O3)[C@@H](C)/C=C/C=C3\CO[C@@H]4[C@H](O)C(C)=C[C@@H](C(=O)O1)[C@]34O)O2` (tested in a mixture with another compound)?
A: outcome: inactive; AC50: 0.259 µM (active)

Q: Which AC50 does the source give for `CC1(c2ccc(Oc3ccccc3)cc2)OC(=O)N(Nc2ccccc2)C1=O` (configuration not stated) here?
A: Its AC50 is 2.47 µM (active).

Q: With `O=S1OCC2C(CO1)C1(Cl)C(Cl)=C(Cl)C2(Cl)C1(Cl)Cl` (configuration not stated) as the compound, how does the AC50 read?
A: Its AC50 is 4.76 µM (active).

Q: For `O=C(O)C(F)(F)C(F)(F)C(F)(F)C(F)(F)C(F)(F)C(F)(F)C(F)(F)F`, which outcome is on record?
A: The outcome was “inactive”.

Q: For `CNC(=O)CSP(=S)(OC)OC`, which AC50 is on record?
A: Its AC50 is 50 µM (active) and 15 µM (active).

Q: With `COP(=S)(OC)Oc1ccc([N+](=O)[O-])cc1` as the compound, how does the outcome read?
A: The outcome was “inactive”.

Q: With `CCC(C)(C)C(=O)OC1=C(c2ccc(Cl)cc2Cl)C(=O)OC12CCCCC2` as the compound, how does the outcome read?
A: The outcome was “inactive”.
